Experimental data: PubChem BioAssay AID1159580 (chemical genetic matrix, 2015)
Out of some 5,500 compounds screened, about 2,000 (36%) were called active. Inconclusive results (about 18%) are left out. No stated cut-off is given here; in the data, active means normalized growth mostly below about 0.91 (no sharp cut-off); inconclusive means no clear call, values can overlap the other calls; inactive means mostly above about 0.92. Some of the results follow.

Experiment: chemical genetic growth profiling, strain panel (AID 1159580);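 further: tested at 20 µM; growth read once vehicle control cultures reached saturation at 30 °C; 1 = growth at the plate median or of vehicle wells; lower values mean less growth of the strain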
Conditions: S. cerevisiae deletion strains, growth OD

Measured: normalized growth

O=c1c2cc(O)c(O)cc2oc2cc(O)c(C3O[C@H](CO)[C@H](O)[C@@H](O)[C@H]3O)c(O)c12 (stereo not given in full)
active: locus YGL240W, strain doc1, hits give low values 1.14 [resistant] | locus YMR205C, strain PFK2, hits give low values 1.13 [resistant]
inactive: locus YAL021C, strain ccr4, hits give low values 1.01 | locus YAL026C, strain drs2, hits give low values 1.02 | locus YAL030W, strain snc1, hits give low values 1.02 | locus YBL061C, strain skt5, hits give low values 1.03 | locus YBR009C, strain hhf1, hits give low values 1.08 | locus YBR023C, strain chs3, hits give low values 1.02 | locus YBR171W, strain sec66, hits give low values 1.02 | locus YBR231C, strain swc5, hits give low values 1.03 | locus YBR279W, strain paf1, hits give low values 1.01 | locus YCL011C, strain gbp2, hits give low values 1.04 | locus YCL016C, strain dcc1, hits give low values 1.02 | locus YCL061C, strain MRC1, hits give low values 1.02 | locus YCL069W, strain vba3, hits give low values 1.02 | locus YCR088W, strain abp1, hits give low values 1.03 | locus YDL005C, strain med2, hits give low values 1.04 | locus YDL040C, strain nat1, hits give low values 1.02 | locus YDR001C, strain nth1, hits give low values 1.02 | locus YDR069C, strain doa4, hits give low values 1.03 | locus YDR137W, strain rgp1, hits give low values 1.04 | locus YDR159W, strain sac3, hits give low values 1.11 | locus YDR195W, strain ref2 1.12 | locus YDR297W, strain sur2, hits give low values 1.04 | locus YDR334W, strain swr1, hits give low values 1.01 | locus YDR335W, strain msn5, hits give low values 1.01 | locus YDR392W, strain spt3, hits give low values 1.07 | locus YEL003W, strain gim4, hits give low values 1.02 | locus YEL037C, strain rad23, hits give low values 1.02 | locus YEL061C, strain CIN8 (second series), hits give low values 1.02 | locus YER015W, strain faa2, hits give low values 1 | locus YER016W, strain bim1, hits give low values 1.04 | locus YER111C, strain swi4, hits give low values 1.03 | locus YER155C, strain BEM2 (second series), hits give low values 1.12 | locus YFR010W, strain ubp6, hits give low values 1.02 | locus YGL167C, strain pmr1, hits give low values 1.03 | locus YGL173C, strain kem1, hits give low values 1.03 | locus YGL227W, strain vid30, hits give low values 1.04 | locus YGL253W, strain hxk2, hits give low values 0.986 | locus YHR013C, strain ard1, hits give low values 1 | locus YHR027C, strain rpn1, hits give low values 1.01 | locus YHR030C, strain SLT2, hits give low values 0.973 | locus YHR079C, strain IRE1, hits give low values 0.982 | locus YHR142W, strain chs7, hits give low values 0.945 | locus YJL092W, strain hpr5, hits give low values 1.03 | locus YJL095W, strain BCK1 (second series), hits give low values 1.02 | locus YJL095W, strain BCK1, hits give low values 1.03 | locus YJL115W, strain asf1, hits give low values 1.01 | locus YJL129C, strain trk1, hits give low values 0.999 | locus YJL154C, strain vps35, hits give low values 1.02 | locus YJL164C, strain tpk1, hits give low values 0.98 | locus YJL166W, strain qcr8, hits give low values 0.993 | locus YJL187C, strain SWE1, hits give low values 1.02 | locus YJR066W, strain TOR1, hits give low values 0.937 | locus YKL160W, strain elf1, hits give low values 0.988 | locus YKR026C, strain gcn3, hits give low values 1.02 | locus YKR091W, strain srl3, hits give low values 1.03 | locus YLL001W, strain dnm1, hits give low values 1.04 | locus YLL026W, hits give low values 1.02 | locus YLL041C, strain sdh2, hits give low values 1.01 | locus YLR027C, strain aat2, hits give low values 1.01 | locus YLR113W, strain HOG1, hits give low values 1.1 | locus YLR221C, strain rsa3, hits give low values 0.985 | locus YLR258W, strain gsy2, hits give low values 1.06 | locus YLR262C, strain YPT6 (second series), hits give low values 1.02 | locus YLR320W, strain mms22, hits give low values 1.07 | locus YLR342W, strain FKS1, hits give low values 1.03 | locus YLR357W, strain rsc2, hits give low values 1.01 | locus YLR370C, strain arc18, hits give low values 1.01 | locus YLR384C, strain iki3, hits give low values 1.01 | locus YML120C, strain ndi1, hits give low values 1 | locus YMR058W, strain fet3, hits give low values 1.01 | locus YMR125W, strain sto1, hits give low values 1.07 | locus YMR129W, hits give low values 1.02 | locus YMR231W, strain pep5, hits give low values 1.02 | locus YNL071W, strain lat1, hits give low values 1.02 | locus YNL183C, strain NPR1, hits give low values 0.98 | locus YNL209W, strain ssb2, hits give low values 0.986 | locus YNL248C, strain rpa49, hits give low values 0.992 | locus YNL322C, strain KRE1 (second series), hits give low values 1.02 | locus YNR049C, strain mso1, hits give low values 1.03 | locus YOR001W, strain rrp6, hits give low values 0.981 | locus YOR070C, strain gyp1, hits give low values 0.999 | locus YOR080W, strain dia2, hits give low values 1.03 | locus YOR083W, strain WHI5, hits give low values 0.968 | locus YOR106W, strain vam3, hits give low values 0.887 | locus YOR231W, strain MKK1, hits give low values 0.988 | locus YOR265W, strain rbl2, hits give low values 1.01 | locus YOR270C, strain vph1, hits give low values 0.938 | locus YOR290C, strain snf2, hits give low values 0.995 | locus YPL051W, strain arl3, hits give low values 0.961 | locus YPL078C, strain atp4, hits give low values 0.969 | locus YPL106C, strain sse1, hits give low values 1.05 | locus YPL240C, strain hsp82, hits give low values 0.997 | locus YPL256C, strain CLN2, hits give low values 1
